Shiga toxin inh: A qHTS for Small Molecule Inhibitors of Shiga Toxin; actives 9.2% (n = 290,000); inhibition, % at 38.7 µM; Vero cells, Shiga toxin protein synthesis inhibition reporter; in the data active = inhibition mostly above about 28%, no sharp cut-off; inactive = mostly below about 43%; also: 0% is about no effect
NS1 inh: qHTS Assay for Inhibitors of Influenza NS1 Protein Function; Potency, µM (series often up to 46.1 µM), for inactives: top-dose activity, positive = more growth; actives 0.4% (n = 270,000); also: potency is read from the fitted curve at half-maximal effect; actives are rising curves; nearly all actives have a fitted effect of over 50% in size
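Growth recovery, yeast-based: influenza A NS1 expressed in S. cerevisiae causes slow growth, and suppressors are detected by OD600. The parent strain without NS1 is used as positive control.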
Pf growth 48h: Primary qHTS for delayed death inhibitors of the malarial parasite plastid, 48 hour incubation. P. falciparum luciferase growth in erythrocytes, 48 h. AID 504832, 2011. actives 5.9% (n = 310,000). Potency, µM (titrated, usually from 28.7 µM), for the others: at the top dose activity change, negative = inhibition, most hits filed as inhibitors; active = well fitted inhibition curve with a large enough effect; inconclusive = small, poorly fitted or top-dose-only effect, or another doubt; inactive = no such curve, though single readings can be large or run the other way; also: potency is read from the fitted curve at half-maximal effect; % is scaled to controls: 0 for no effect and ±100 for the full control effect
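First compound was added to culture medium, then infected red cells at 0.1% parasitemia and 2% hematocrit (final). After incubation at 37 C under 5% CO2, luciferase detection reagent was dispensed and light output recorded.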
Cycloheximide cs: Cycloheximide Counterscreen for Small Molecule Inhibitors of Shiga Toxin; cell reporter, cycloheximide protein synthesis inhibition counterscreen; max response, %; actives 12% (n = 300,000); AID 2314, 2010; in the data active = max response mostly above about 13%, no sharp cut-off; inactive = mostly below about 14%; also: read at 38.3 µM for the half of the compounds with a filed dose; 0% is about no effect
Pf growth 96h: Primary qHTS for delayed death inhibitors of the malarial parasite plastid, 96 hour incubation. P. falciparum luciferase reporter growth, 96 h. Potency, µM (doses to about 28.7 µM), for the others: at the highest dose activity change, negative = inhibition, hits mostly inhibitors. actives 6.9% (n = 320,000). AID 504834, 2011; active = well fitted inhibition curve with a large enough effect; inconclusive = small, poorly fitted or top-dose-only effect, or another doubt; inactive = no such curve, though single readings can be large or run the other way; also: potency is read from the fitted curve at half-maximal effect; % is scaled to controls: 0 for no effect and ±100 for the full control effect
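Parasite growth measured via integrated firefly luciferase reporter in P. falciparum. Infected erythrocytes at 2% hematocrit, 0.05% parasitemia final were treated 96 hours at 37 C under 5% CO2, and luminescence was read.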
SARS PLpro yeast: qHTS of Yeast-based Assay for SARS-CoV PLP | AID 485353, 2010 | S. cerevisiae expressing SARS-CoV PLpro, growth rescue | actives 0.19% (n = 330,000) | Potency, µM (top dose mostly 32.9 µM), inactives show at the highest dose activity, positive = growth rescue, most hits filed as activators; also: potency is read from the fitted curve at half-maximal effect; 0% is about no effect; nearly all actives have a fitted effect of over 55% in size
* marks the source's active call; other numbers are inactive results; ? = inconclusive; nt = no result shown; [ ] = another dose, or the depositor's remark. Most compounds without a hit are left out; they make up all but 21% or so of the library. Unless noted, calls follow the shape of the full dose curve.

SMILES	Shiga toxin inh	NS1 inh	Pf growth 48h	Cycloheximide cs	Pf growth 96h	SARS PLpro yeast
O=C(NCCc1ccccc1)c1ccccc1NC(=O)C1CCCO1 (stereo unspecified)	67*	1%	101%	30*	?	-1%
COc1ccccc1N1CCN(C(=O)c2ccc(CN3CCOCC3)cc2)CC1	-3	nt	-9%	-3	-3%	-3%
Cc1cc([N+](=O)[O-])nn1CC(=O)N/N=C/c1ccc(O)cc1O	17	0%	?	3	?	19%
O=C1OC[C@H]2CCCN2C(=O)[C@@H](CC(=O)N(CCO)Cc2ccccc2)C/C=C\C[C@H]1Cc1ccc(F)cc1	nt	nt	nt	nt	nt	-2%
COC(=O)c1ccc(Cl)c(NC(=O)CN2CCC(C)CC2)c1	13	?	nt	21	-10%	?
O=c1[nH]cnc2c1oc1ccccc12	70*	5%	36%	34*	8%	-16%
N#C/C(=N\Nc1cccc(C(F)(F)F)c1)C(=O)c1ccsc1	94*	-65%	142%	68*	-4%	-6%
Cc1cccc(N2CCN(C(=O)c3ccc4nc(N5CCCCC5)sc4c3)CC2)c1C	31	5%	?	3	?	1%
O=C(Nc1nc2ccccc2n1Cc1ccccc1)c1ccc(COc2ccccc2[N+](=O)[O-])o1	-7	30%	1.9µM*	-1	?	5%
O=C(OC[C@@H]1CCCN2CCCC[C@H]12)c1cc2ccccc2oc1=O	-8	-25%	10%	-1	-7%	-7%
O=C(O)C/C(=C\c1ccc(N2CCOCC2)c([N+](=O)[O-])c1)c1nc2ccccc2s1	28	11%	?	20*	?	0%
Cc1ccc(-c2nnc(COC(=O)c3ccco3)o2)cc1	60*	-26%	24%	38*	?	0%
O=C(c1cc2c(=O)n3ccccc3nc2s1)N1CCN(c2cccc(Cl)c2)CC1	-4	13%	-8%	2	?	-2%
O=C(Cc1ccccc1)NCC(=O)N/N=C/c1cccs1	-9	11%	111%	-2	15%	-5%
Cc1nc(-c2coc3cc(C)c(N=O)c(O)c3/c2=N\N)cs1	2	nt	5%	-1	61%	-3%
O=C(NCc1ccccn1)C1CC(c2ccc(F)cc2)=NO1 (stereo unspecified)	-9	-3%	nt	2	2.9µM*	-3%
Cc1nc2ccccc2c(C)c1CC(=O)OC(C)C(=O)NC1(C#N)CCCCC1 (stereo unspecified)	nt	nt	?	nt	?	-2%
CCOC(=O)c1ccc(Nc2ccc(-c3ccc(OC)c(OC)c3)nn2)cc1	-3	-6%	12µM*	1	-5%	-1%
COc1ccc(NS(=O)(=O)c2cccc(C(=O)NC3CCC(O)CC3)c2)cc1 (stereo unspecified)	21	3%	?	1	?	-2%
O=C(c1cc(C(=O)c2ccco2)cc(C(=O)c2ccco2)c1)c1ccco1	-9	-2%	35%	2	82%	-3%
COc1ccccc1-c1noc(-c2cc(OC)c(OC)c(OC)c2)n1	4	-35%	-26%	-2	?	-21%
CCC(=O)Nc1ccc(Cl)c(NC(=S)NC(=O)c2ccco2)c1	-4	7%	10%	19	?	-13%
Cc1ccc(NC(=S)N2CCCC(CO)C2)c(C)c1 (stereo unspecified)	12	8%	39%	9	13%	-1%
CCCC(C)NC(=O)COc1ccc(S(=O)(=O)c2ccc(OCC(=O)NC(C)CCC)cc2)cc1 (stereo unspecified)	12	22%	12µM*	-6	?	0%
COc1ccc(C2C=C(C34CC5CC(CC(C5)C3)C4)NC(=S)N2)cc1 (stereo unspecified)	-4	-5%	9.3µM*	-2	12µM*	-42%
SMILES	Shiga toxin inh	NS1 inh	Pf growth 48h	Cycloheximide cs	Pf growth 96h	SARS PLpro yeast
CC(=O)c1c(C)[nH]c(C(=O)Nc2nc(-c3ccccc3)c(C)s2)c1C	15	7%	16%	23*	-5%	0%
COc1cccc(/C=C2\Oc3ccc(O)cc3C2=O)c1O	-6	-31%	5.2µM*	-5	-10%	0%
Cc1ccc(C)c(Cn2nnc(C(=O)Nc3ccc4c(c3)OCCO4)c2N)c1	nt	nt	?	nt	-7%	1%
CN(C)S(=O)(=O)c1ccc(C(=O)Nc2nc(-c3cc4ccccc4o3)cs2)cc1	3	5%	-16%	1	?	1%
COc1ccc(-c2c3c(=O)n(C)c(=O)n(C)c3cn2Cc2cccnc2)cc1	126*	-1%	6%	17*	?	0%
CC(=O)Nc1ccc(C(=O)N/N=C/c2ccccc2OC(=O)c2ccc(Cl)cc2)cc1	-9	10%	?	23	104%	-9%
COc1ccc(S(=O)(=O)NCC2CCC(C(=O)NCC(OC)OC)CC2)cc1 (stereo unspecified)	-4	nt	6%	2	-3%	1%
Cc1nnc(SCC(=O)Nc2sccc2C#N)s1	-16	-1%	9%	14	1%	1%
COc1cc(C(=O)NCc2nnc(SCC(=O)N3CCCc4ccccc43)o2)cc(OC)c1OC	-12	nt	-12%	-6	9%	-1%
CCOC(=O)N1CCC(N2Cc3cccc(C(=O)Nc4ccccc4OC)c3C2=O)CC1	-10	20%	9.3µM*	2	?	-2%
CCOC(=O)N1CCN(c2nc(-c3ccccc3)c3ccccc3n2)CC1	-1	-1%	10µM*	-1	?	-1%
CC(=O)c1ccc(NC(=O)c2cc(C)nc3ccccc23)cc1	28	6%	22%	28*	?	0%
Cn1cc([N+](=O)[O-])c(C(=O)Nc2ccc3c(C(F)(F)F)cc(=O)oc3c2)n1	12	-27%	89%	15*	1%	?
CCOC(=O)c1c(N)sc(C(=O)OC)c1C	40	-8%	42%	17	50%	-2%
COc1cc(-c2ccc3oc(-c4cccc(C)c4)c(C#CC4(O)CCCCC4)c3c2)cc(OC)c1OC	nt	nt	nt	nt	nt	6%
O=C(CSc1ccc(F)cc1)Nc1ccc(Br)cc1	67*	-9%	74%	47*	17%[5.75 µM]	-2%
N/C(Cc1ccc(Cl)cc1Cl)=N\OC(=O)Cc1cccs1	51*	-20%	25%	36*	-3%	-59%
CCOc1ccccc1NC(C)C(=O)NC(=O)NC1CCCCC1 (stereo unspecified)	nt	nt	?	nt	13µM*	-7%
NC(=O)C1CCN(C(=O)c2ccc3nc(N4CCCCC4)sc3c2)CC1	71*	2%	7%	35*	98%	-2%
Nc1ncnc(Nc2ccccc2C(F)(F)F)n1	-2	-1%	11%	1	nt	-1%
O=C(O)c1cc2ncc(CCO)cn2n1	-2	nt	20%	-1	-17%	-1%
CC(Sc1nnc(-c2ccc(Cl)cc2Cl)n1Cc1ccccc1)C(=O)Nc1nccs1 (stereo unspecified)	-19	-48%	?	-2	9.3µM*	-6%
O=c1[nH]nc(CNc2ccc(OC(F)(F)F)cc2)c2ccccc12	28	nt	-3%	21	7%	-22%
COc1ccc(NC(=O)CC2C(=O)N(Cc3cccs3)C(=S)N2C(C)C)cc1 (stereo unspecified)	18	nt	2.6µM*	13	29%[5.75 µM]	1%

Assay outcomes deposited in PubChem by National Center for Advancing Translational Sciences (NCATS).
